Values without a mark were called inactive. Activity calls are given as the source filed them.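 How the source made its calls: active means fitted half-maximal concentration AC50 at or below ten times the highest valid tested dose, with signal falling as DNA is displaced (actives reach about 34 µM in these data); inconclusive means flat fit at moderate signal loss, or poor fit quality; inactive means the rest, including signal rising instead of falling.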
Test: acridine orange-DNA binding displacement – biochemical, fluorescence polarization, cherry-picked samples, set 2, artefact control for KSHV LANA DNA-binding inhibitor project, dose response (AID 504727);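 on activity change, negative = DNA displacement: 0% = median of neutral control wells and -100% = mitoxantrone positive control wells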
Settings: series mostly up to 35 µM; activity change, negative = DNA displacement: at the top concentration

SMILES	AC50	activity change, negative = DNA displacement [%]
CN(C)c1ccc(/C=N/N(CCO)C2=NS(=O)(=O)c3ccccc32)cc1	4.28 µM (active)	
O=C1/C(=C/C=C/c2ccco2)SC(=S)N1NS(=O)(=O)c1ccccc1		7.94
COc1cc(C(=O)O)cc(NC(=O)c2ccco2)c1OC		-3.79
CC(C)=C1C2C=CC1C(C(=O)Nc1cc(C)ccc1C)C2C(=O)O (stereo not drawn)		1.34
NC1=NC[C@@H](Cc2ccc(O)cc2)N1CCc1cc(C(F)(F)F)cc(C(F)(F)F)c1		4.46
CC(C)(CS(=O)(=O)[O-])NC(=O)CC[N+](C)(C)CCO		8.27
COc1ccc(OCC(=O)N2CCN(c3cccc(C(F)(F)F)c3)CC2)cc1		4.78
Nc1c(C(=O)Nc2ccccc2F)sc2nc(Cc3ccccc3)cc(C(F)(F)F)c12	20.2 µM (active)	
S=c1[nH]nc([C@@H]2C[C@H]2c2ccccc2)n1-c1ccccc1Cl		2.19
CC(=O)OCCn1c2nc(=O)[nH]c(=O)c-2nc2cc(C)c(C)cc21	0.342 µM (active)	
O=C(O)C1(c2ccccc2)CCN(S(=O)(=O)c2ccc(Cl)s2)CC1		0.613
CCOC(=O)c1ccccc1Nc1cc(C)nc2nc(C)nn12		-8.07
S=c1c2c(nc3nc[nH]n13)CCC2		2.23
COc1ccc(C2C(C(=O)c3cccs3)=C(O)C(=O)N2c2nnc(C)s2)cc1OC (stereo not drawn)	21.6 µM (active)	
CCOC(=O)c1cnc(SC)nc1Sc1ccc(Cl)cc1Cl		6.11
CCc1ccc(N2CC(C(=O)OCC(=O)N(CC)c3c(N)n(Cc4ccccc4)c(=O)[nH]c3=O)CC2=O)cc1 (stereo not drawn)		1.35
COc1cccc2c1C(=O)c1c(O)c3c(c(O)c1C2=O)C[C@](O)(C(C)=O)C[C@H]3O[C@@H]1C[C@@H](N)[C@@H](O)[C@@H](C)O1	2.98 µM (active)	
Cc1noc(C)c1-c1nc(CSc2ccccc2)no1		5.12
Cc1cc(=O)c2c([nH]1)c(C)cc1[nH]c(C)c(C)c12		-15.2

SMILES	AC50	activity change, negative = DNA displacement [%]
COc1ccc(Cl)cc1C(=O)NNC(=O)c1cc2ccccc2o1		7.26
O=C(O)C1Nc2ccc(Br)cc2C2C=CCC12 (stereo not drawn)		1.26
Nc1nc(-c2ccc(C(=O)O)cc2)cs1		2.05
CC(=O)Nc1ccc(S(=O)(=O)Nc2nc3ccccc3nc2Nc2ccc(C(=O)O)c(O)c2)cc1		-0.292
CN(CC(=O)Nc1ccc(N2CCOCC2)cc1)C(=O)CSc1ccc(Br)cc1		3.79
CCN(CC(=O)NCc1cccs1)C(=O)c1ccc(S(=O)(=O)Nc2ccccc2C)cc1		0.528
COc1cc(OC)cc(C(=O)NC2CC3CCC(C2)N3C)c1 (stereo not drawn)		0.907
O=C(O)CCCN1C(=O)/C(=C/C=C/c2ccco2)SC1=S		10.5
O=c1cc(-c2ccc(O)c(O)c2)oc2cc(O[C@@H]3O[C@H](CO)[C@@H](O)[C@H](O)[C@H]3O)cc(O)c12		-6.28
O=C1c2cccc3c(O)ccc(c23)C(=O)N1Cc1ccco1	1.19 µM (active)	
Cc1cc(N)ccc1N=Nc1c(C)n(C)n(-c2ccccc2)c1=O		3.39
CC(=O)N/C(=N\OCc1ccc(Br)cc1)c1nonc1NC(C)=O		3.71
CCN(CC)c1ccc2cc(S(=O)(=O)c3ccc(C)cc3)c(=O)oc2c1		-122
COc1ccc(-c2nc(C(=O)O)cs2)cc1OC		3.6
CC1CCCN(C(=O)C(=O)c2cn(CC(=O)N3CCCCCC3)c3ccccc23)C1 (stereo not drawn)		2.69
COc1ccc(NS(=O)(=O)c2ccc(C)c(C(=O)N(C)Cc3ccc(OC)cc3OC)c2)cc1		2.65
CCN(Cc1ccccc1)S(=O)(=O)c1cc2[nH]c(=O)c(=O)[nH]c2cc1C		4.76
Cc1cc2nc3c(=O)[nH]c(=O)[nH]c3nc2c([N+](=O)[O-])c1N	2.41 µM (active)	
CCN(CC)c1ccc2cc(S(=O)(=O)c3ccc(Cl)cc3)c(=O)oc2c1	6.87 µM (active)	
